# Hits are enriched below; roughly 3% of the tested compounds scored in any of these assays.
# Caspase-1 inhib: caspase-1 (human) inhibition, allosteric or competitive. 75,000 compounds, 0.03% hits. Potency, µM (series often up to 57.5 µM), actives largely listed as inhibitors. Caspase-1 enzyme, Ac-WEHD-AFC fluorogenic rate. P29466
# Casp7 inh: allosteric or competitive inhibitors of human caspase-7 | P55210 | recombinant caspase-7, Ac-DEVD-AFC fluorescence rate | Potency, µM (highest dose often 57.5 µM), most hits filed as inhibitors | 75,000 compounds, 0.02% hits | AID 889; active = well fitted inhibition curve with a large enough effect in the main read-out, with a control signal flat, not every such curve was filed as active; inconclusive = small, poorly fitted or top-dose-only effect, or a change in a side signal
# 15-hLO inh: blocks human 15-lipoxygenase activity | P16050 | purified 15hLO-1, xylenol orange hydroperoxide absorbance | Potency, µM (highest dose often 57.1 µM), most hits filed as inhibitors | 74,000 compounds, 1.4% hits | AID 887; note: nearly all actives have a fitted effect of over 55% in size
#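 Compounds were preincubated 15 min at room temperature with 40 nM purified human enzyme (25 mM Hepes pH 7.5, 0.01% Triton X-100); 50 uM arachidonic acid reacted 6 min. Fe-xylenol orange detection, 30 min, absorbance ratio 573/405 nm.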
# 15-hLO-2 inh: blocks human 15-lipoxygenase 2 activity; purified 15hLO-2, xylenol orange hydroperoxide absorbance; Potency, µM (titrated, usually from 57.1 µM), usual class: inhibitors; 110,000 compounds, 0.56% hits; note: nearly all actives have a fitted effect of over 60% in size
#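 Enzyme 50 nM, AA 45 uM, 25 mM Hepes pH 7.5 + 0.01% Triton X-100; cpd preinc 15 min RT, rxn 90 min RT; stop/detect with 200 uM XO + 300 uM Fe(II) in 50 mM H2SO4, 30 min; A573/A405.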
# TSHR agonist: agonists of human thyroid stimulating hormone receptor; 73,000 compounds, 0.48% hits; HEK293-CNG-TSHR cells (CNG channel as cAMP sensor), membrane potential dye, cAMP; AID 926; Potency, µM (top dose mostly 57.1 µM), most hits filed as activators; P16473; active = well fitted activation curve with a large enough effect in the main read-out, with a control signal flat, not every such curve was filed as active; inconclusive = small, poorly fitted or top-dose-only effect, or a change in a side signal; inactive = no such curve, though single readings can be large or run the other way; reference of the percent scale not stated here;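 note: the control signal comes from parental cells without the receptor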
# Target sequence (P16473 whole entry, looked up): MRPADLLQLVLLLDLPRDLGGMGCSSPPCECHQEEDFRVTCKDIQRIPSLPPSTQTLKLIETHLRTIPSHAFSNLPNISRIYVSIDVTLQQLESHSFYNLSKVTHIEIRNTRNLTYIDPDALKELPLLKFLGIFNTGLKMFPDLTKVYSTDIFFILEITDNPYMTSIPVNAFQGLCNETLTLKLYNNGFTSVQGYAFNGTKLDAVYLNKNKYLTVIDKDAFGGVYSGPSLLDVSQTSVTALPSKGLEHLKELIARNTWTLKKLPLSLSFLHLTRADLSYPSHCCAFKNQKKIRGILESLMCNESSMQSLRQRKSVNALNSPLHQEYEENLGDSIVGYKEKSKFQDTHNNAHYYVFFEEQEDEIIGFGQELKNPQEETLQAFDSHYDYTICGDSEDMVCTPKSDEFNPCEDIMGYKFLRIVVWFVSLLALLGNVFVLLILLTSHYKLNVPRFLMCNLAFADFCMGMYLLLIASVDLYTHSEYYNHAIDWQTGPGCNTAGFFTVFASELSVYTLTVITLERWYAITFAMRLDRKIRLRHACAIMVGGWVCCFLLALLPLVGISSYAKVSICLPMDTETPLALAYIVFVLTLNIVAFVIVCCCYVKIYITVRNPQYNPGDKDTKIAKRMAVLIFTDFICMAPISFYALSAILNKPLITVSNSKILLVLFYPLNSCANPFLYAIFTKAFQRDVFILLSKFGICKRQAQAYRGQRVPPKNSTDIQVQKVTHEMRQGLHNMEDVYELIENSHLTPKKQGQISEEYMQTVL
#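 cAMP rise detected as CNG-channel membrane depolarization by fluorescent dye (emission 590 nm), 30 min after compound, following 60 min dye loading containing 100 uM RO 20-1724 at room temperature. Cells: TSHR/CNG HEK 293, with parental CNG HEK 293 as control.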
# HEK293 cAMP cs: counter-screen for TSHR agonists: cAMP increase in parental HEK293; parental HEK293 CNG cAMP sensor, membrane potential fluorescence; 73,000 compounds, 2.5% hits; AID 938; Potency, µM (top dose mostly 57.1 µM), usual class: activators; note: nearly all actives have a fitted effect of over 55% in size
#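 Parental HEK 293 cells stably expressing a modified CNG channel (no TSHR) report cAMP rise as membrane depolarization. Membrane potential dye with 100 uM RO 20-1724 was loaded for 60 min at room temperature, then compound added for 30 min; fluorescence read at 590 nm.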
# A number is an active result; . = inactive; ? = inconclusive; / = no result given; [ ] = another dose, or the depositor's remark. Unless noted, calls come from the whole dose curve; as a rule, active = well fitted curve in the direction sought with a large enough effect; inconclusive = small, poorly fitted or top-dose-only effect, or another doubt; inactive = no such curve, though single readings can be large; an effect the other way counts as inactive or inconclusive.
SMILES,Caspase-1 inhib,Casp7 inh,15-hLO inh,15-hLO-2 inh,TSHR agonist,HEK293 cAMP cs
Fc1ccc(C(OCCCc2cnc[nH]2)c2ccc(F)cc2)cc1,.,.,.,.,.,.
CC1=C(C(=O)OCc2ccc3c(c2)OCO3)C(c2ccc(Cl)cc2)NC(=O)N1 (stereo not drawn),.,.,.,.,32µM,.
CCCCNc1nc(C)nc2c1nc(-c1ccccc1)n2CCCN(C)C,.,.,.,.,.,.
N#Cc1nc(COc2ccc(F)cc2)oc1N1CCCC1,.,.,.,.,?,?
N#C[C@@H](Cc1ccc(O)c(O)c1)C(=O)N1CCc2ccccc21,.,.,0.63µM,?,.,.
Cn1c(=O)c2c(nc(C(=N)SCC(=O)O)n2C)n(C)c1=O,/,?,.[11.4 µM],.[11.4 µM],.[11.4 µM],.[11.4 µM]
COc1cccc(Nc2ncc3ncc(=O)n(CCc4ccccc4)c3n2)c1,.,.,?,.,.,.
c1ccc(-c2nc(NCc3cccnc3)c3ccccc3n2)cc1,/,/,/,.,/,/
Fc1ccc(-c2nnc3ccc(N4CCc5ccccc5C4)nn23)cc1,.,.,25.1µM,.,.,.
O=C1NCCCC2c3cc(O)c4ccccc4c3OC12N1CCCCC1 (stereo not drawn),31.6µM,?,?,?,.,.
COc1cc(C(=O)Nc2nnc(-c3sccc3C)s2)cc(OC)c1OC,?,.,20µM,.,?,?
N#Cc1nc(COc2ccccc2)oc1N1CCC(Cc2ccccc2)CC1,.,.,.,.,?,?
O=C(OCC(=O)N1CCN(C(=O)c2ccco2)CC1)c1cc(-c2ccco2)nc2ccccc12,/,/,/,12.6µM,/,/
Cc1cc2c(=O)n(Cc3ccco3)c(SCC(=O)N3CCCc4ccccc43)nc2s1,.,.,.,.,?,31.6µM
O=C(CSc1nc2sc3c(c2c(=O)n1Cc1ccco1)CCC3)N1CCc2ccccc21,.,.,.,/,.,.
CC(=O)O[C@@H]1CC[C@]2(C)[C@H]3CC[C@]4(C)[C@H](C[C@H]5CCCC[C@@]54C(C)=O)[C@@H]3CC(=O)[C@@]2(O)C1,/,/,/,/,.,.
CCCOc1ccc2ccccc2c1/C=N/n1c(C)nnc1-n1nc(C)cc1C,.,.,.[11.4 µM],.,?,3.98µM
O=C1Nc2ccc(I)cc2/C1=C/c1cc(Br)c(O)c(Br)c1,.,.,12.6µM,?,?,.
CCn1c(NC(=O)c2cccs2)nc2ccccc21,.,.,.,.,?,16µM
COc1ccc(Cl)cc1NC(=O)CN(C(=O)c1ccco1)C1CCCCC1,.,.,.,.,?,3.98µM
CN(c1ccccc1)S(=O)(=O)c1ccc(C(=O)Nc2nccs2)cc1,/,/,/,.,/,/
O=C(CSc1nc2ccccc2s1)c1cc2ccccc2o1,/,/,/,.,/,/
CCn1c(SCC(=O)N2CCCc3ccccc32)nc2ccccc2c1=O,.,.,?,.,?,10µM
Cc1nn(C(=O)c2cccnc2)c(C)c1C,.,.,.,.,?,6.3µM
O=Nc1ccc2oc(=O)ccc2c1,.,.,?,?,?,?
C[C@@]1(C(NC(=O)Cc2ccc(C(F)(F)F)cc2)c2ccc(-c3ccccc3)cc2)C[C@H]1C1CCCCC1 (stereo partly drawn),.,.,/,.,.,.
N#Cc1c(NC(=O)CSc2nnc(-c3ccco3)n2-c2ccccc2)sc2c1CCC2,/,/,/,.,/,/
CCOC(=O)CSc1nc2c(sc(=S)n2Cc2ccco2)c(=O)n1-c1ccccc1,.,.,.,.,?,1.3µM
Nc1ccc(O)cc1C(=O)OCC(=O)C12CC3CC(CC(C3)C1)C2,.,.,13µM,5µM,.,.
CCOC(=O)c1[nH]c(C)c(C(=O)NC2CCCCCC2)c1C,.,.,.,/,.,.

# Assay outcomes (PubChem BioAssay)
